Source: PubChem BioAssay (NCI)
About 83,000 compounds went through this panel and 20% of them were active in at least one assay; those are over-represented in the sample as a whole.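 A percent growth of 40 corresponds to 60% growth inhibition; 0 means no net growth; -100 means all cells died. Active threshold: below 10.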 Unmarked numbers belong to inactive results. Activity calls are given as the source filed them.

Tests used:
Test in all cases: NCI-60 one-dose screen, 48 h (100 = growth as untreated, 0 = no growth, -100 = all killed)
Conditions in all cases: 10 µM unless noted
[1] = test system: SR leukemia
[2] = test system: OVCAR-8 ovarian
[3] = test system: OVCAR-5 ovarian
[4] = test system: OVCAR-4 ovarian
[5] = test system: SK-OV-3 ovarian
[6] = test system: IGROV1 ovarian
[7] = test system: OVCAR-3 ovarian
[8] = test system: HS 578T breast
[9] = test system: NCI/ADR-RES ovarian
[10] = test system: T-47D breast
[11] = test system: BT-549 breast
[12] = test system: SW-620 colon
[13] = test system: MCF7 breast
[14] = test system: HCT-116 colon
[15] = test system: KM12 colon
[16] = test system: HCC-2998 colon
[17] = test system: MDA-MB-435 melanoma

| Structure (SMILES) | growth [1] | growth [2] | growth [3] | growth [4] | growth [5] [%] | growth [6] | growth [7] | growth [8] | growth [9] | growth [10] | growth [11] | growth [12] | growth [13] | growth [14] | growth [15] | growth [16] | growth [17] |
| --- | --- | --- | --- | --- | --- | --- | --- | --- | --- | --- | --- | --- | --- | --- | --- | --- | --- |
| CCOC(=O)Nc1ccc(-c2nc(-c3cccc(OC)c3)c(-c3ccnc(Br)c3)[nH]2)cc1 | 9.48% (active) | 29.4% | 66.9% | 33.6% | 67.3 | 45.2% | 33.3% | -5.11% (active) | 27.6% | 13% | 56.1% | 46.9% | 17.3% | 25.4% | 24.7% |  |  |
| CCOC(=O)c1sc2ncc(-c3ccc(C)cc3)n2c1C | 112% | 94.7% | 95.9% | 95.4% | 81.3 | 71.3% | 97.2% | 96.7% | 92.9% | 89% | 107% | 93.4% | 86.7% | 93% | 86.6% | 93.3% |  |
| Cc1ccc2c(n1)C(=O)C(Cl)=C(Nc1ccccc1C(C)C)C2=O | 33.4% | 67.5% | 85.9% | 28.4% | 79.7 | 63.9% | -3.79% (active) | 100% | 85.8% | 52.7% | 74.9% | 48.2% | 21.1% | 25.1% | 88% | 113% |  |
| COc1ccc(-c2cc(-c3ccc(Cl)cc3)c(C#N)c(=O)n2CCCCCC(=O)Nc2ccccc2N)cc1 | -1.58% (active) | 29.8% | 52.2% | 54.7% | 63.6 | 37.6% | 58.3% | 70% | 33.3% | 18.6% | 58.4% | 42.4% | 31% | 22.5% | 40.4% | 82.8% |  |
| O=S(=O)(Nc1ccc(-c2nc(-c3cccc(OCCN4CCOCC4)c3)c(-c3ccnc(Br)c3)[nH]2)cc1)c1ccccc1 | -18.7% (active) | 32.3% | 54.5% | 40.6% | 59.1 | 43.7% | 46.1% | 0.194% (active) | 54.1% | 26.6% | 54.3% | 43.5% | 9.52% (active) | 23.6% | 8.86% (active) | 19.1% |  |
| Cc1cccc(NC2=C(Cl)C(=O)c3nc(C)ccc3C2=O)c1 | 1.13% (active) | 6.03% (active) | -43% (active) | -97.5% (active) | 74.5 | -54.1% (active) | -31.8% (active) | -16.5% (active) | 13.8% | -50.2% (active) | 3.34% (active) | -13.7% (active) | -57.8% (active) | -47.6% (active) | 33.5% | 3.47% (active) |  |
| CCCCCCCCCCCCCCCCCCOc1ccccc1CCCOP(=O)(O)OCC[N+](C)(C)C | 11.4% | 64.8% | 75.6% | 89.9% | 85 | 15.5% | 84.5% | 93.5% | 95.4% | 87.8% |  | 69.2% | 60.5% | 44.9% | 13.2% | 50.9% | 91.6% |
| O=c1c2cc(F)ccc2sc2c(N3CCNCC3)nc3ccc(F)cc3c12 | -46.3% (active) | 3.1% (active) | 60.3% | -63.8% (active) | 84 | 36.3% | -84.1% (active) | 46.6% | 4.72% (active) | 22.2% |  | -84.4% (active) | -62.9% (active) | -61.2% (active) | -78.4% (active) | -90.8% (active) | -94.3% (active) |
| O=C(Cc1ccc2c(c1)OCCO2)Nc1nc2ccc(F)cc2s1 | 103% | 94.7% | 90.3% | 96.4% | 105 | 48.3% | 104% | 106% | 99% | 93.6% | 89.6% | 104% | 92.2% |  | 108% |  | 104% |
| NCCCNc1nc2ccccc2c2c(=O)c3cc(C(F)(F)F)ccc3sc12 | -14.9% (active) | 0.22% (active) | 69.8% | -45% (active) | 84.3 | 34.8% | -72.4% (active) | 12.2% | -15.9% (active) | 27.2% | 87.7% | -74.5% (active) | -49.4% (active) |  | -76.7% (active) | -84.6% (active) | -80.9% (active) |
| Cc1cccc2c3c(sc12)C(c1ccc(F)cc1)C(C#N)=C(N)O3 (configuration not stated) | 9.36% (active) | 18.9% | 25.9% | 60.8% | 60.7 | 20.6% | 3.36% (active) | 28.7% | 12% | 66.1% | -0.876% (active) | 21.3% | 8.42% (active) | 7.07% (active) | 2.86% (active) | 21.9% |  |
| COc1ccc2nc(NC(=O)c3cccnc3Nc3ccc(S(N)(=O)=O)cc3)sc2c1 | 59.6% | 97.1% | 102% | 81.7% | 116 | 134% | 98.9% | 96.7% | 104% | 84.6% | 84.7% | 109% | 110% |  | 97.8% | 114% | 91.5% |
| O=c1c2cc(F)cc(Cl)c2sc2c(NCCCNCCO)nc3ccccc3c12 | -6.83% (active) | 95.7% | 93.7% | 79.1% | 93.9 | 79.4% | 96.1% | 88.1% | 89.2% | 101% |  | -32% (active) | 64.6% | 65.1% | 66.7% | 60.9% | 61.1% |
| CCCCCCn1c(-c2ccc(C(=O)O/N=C(\N)c3ccc4ccccc4c3)cc2)nc(-c2ccccc2)c1-c1ccccc1 | -37.7% (active) | 64.6% | 71.6% | 56.8% | 91 | -48.3% (active) | 74.8% | 46.8% | 3.92% (active) | 28.9% | 79.6% | 71.8% | 37.9% | 40.5% | 68.6% | 93.8% |  |
| CCc1cccc2c3c(sc12)C(c1ccc(Cl)cc1)C(C#N)=C(N)O3 (configuration not stated) | 13.6% | 29.4% | 24.6% | 75.2% | 58.3 | 30.2% | 2.19% (active) | 4.92% (active) | 19.2% | 27.8% | 50.8% | 33.4% | 10.3% | 17.9% | 18.5% | 17.5% |  |
| CCOC(=O)c1cn2ncnc(Oc3ccc(NC(=O)NCCN(C)C)c(Cl)c3)c2c1C | -13.1% (active) | 78.9% | 91.6% | 82.4% | 94.1 | 78.7% | 75% | 85.6% | 88.7% | 45.8% |  | 31.5% | 61.6% | 36.4% | 93.3% | 80.2% | 46.1% |
| CCOC(=O)C1=C(N)Oc2c(sc3c(C)cccc23)C1c1ccc(F)cc1 (configuration not stated) | 5.82% (active) | 19% | 27.9% | 42.7% | 60 | 16.9% | -32.9% (active) | 13.6% | 6.4% (active) | 28% | 18.1% | 22.4% | 7.39% (active) | 9.01% (active) | 9.22% (active) | 9.19% (active) |  |
| COc1cccc2c(=O)c3c(sc12)c(NCCCN)nc1ccccc13 | -7.22% (active) | 34.8% | 77.9% | 21.8% | 64.7 | 39.3% | 39.1% | 60% | 46% | 82.6% | 90.4% | -48.7% (active) | 24.9% |  | 13% | -57.3% (active) | 33.9% |
| COc1cccc(-c2nc(-c3ccc(NS(=O)(=O)c4ccccc4)cc3)[nH]c2-c2ccnc(Br)c2)c1 | 8.32% (active) | 33.4% | 48.3% | 34.2% | 63.1 | 44.6% | 30.2% | 7.88% (active) | 40.8% | 14.2% | 51.3% | 34.3% | 9.68% (active) | 17% | 8.67% (active) | 21.8% |  |
